# Data taken from PubChem BioAssay AID2240 (Broad Institute, 2010).
# Among all 37,000 compounds or so, about 100 (0.27%) were called active. The sample as a whole holds a higher share of actives than the screen did. Values without a mark were called inactive. Rule as the data show it: active = inhibition above about 85%; inconclusive = no clear call, values can overlap the other calls; inactive = below about 68%.
# Assay: blocks MITF activity, primary screen, MITF inhibitor project, cell-based, luminescence (AID 2240);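 also: human melanocyte line stably carrying TRPM1 promoter luciferase reporter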
# Conditions: TRPM1 promoter luciferase, 24 h, stronger effect = higher value, concentration not given here
row,Structure (SMILES),inhibition
1,CC(C)(C)c1ccc(S(=O)(=O)NCC(=O)Nc2ccc(F)cc2)cc1,1.01%
2,C[C@H]1CN([C@@H](C)CO)C(=O)Cc2cc(NS(C)(=O)=O)ccc2O[C@@H]1CN(C)CC1CC1,-11.8%
3,C[C@H](CO)N1C[C@H](C)[C@@H](CN(C)S(=O)(=O)c2cn(C)cn2)Oc2c(NC(=O)C3CC3)cccc2C1=O,-3.68%
4,O=C(NCCN1CCCCC1)Nc1cccc2ccccc12,5.31%
5,COc1ccc(-c2cnc3c(-c4ccsc4)cnn3c2)cc1,26.7%
6,C[C@@H]1CN([C@@H](C)CO)C(=O)c2cccc(NC(=O)c3nc4ccccc4s3)c2O[C@@H]1CN(C)Cc1ccc(Cl)c(Cl)c1,10.3%
7,O=C(CSc1nccc(=O)[nH]1)Nc1ccc([N+](=O)[O-])cc1,-3.55%
8,Cc1ccc(C23CC4CC(CC(CN)(C4)C2)C3)cc1C,94.1% (active)
9,COc1cc([N+](=O)[O-])ccc1NC(=S)NCc1cc(C)n(C)n1,-13.2%
10,C[C@@H]1CN([C@@H](C)CO)C(=O)c2cc(NC(=O)C3CCCCC3)ccc2O[C@@H]1CN(C)Cc1ccc(C(=O)O)cc1,1.31%
11,O=C(CN1CCOCC1)Nc1ccc(NC(=O)CN2CCOCC2)c(Cl)c1,-25.8%
12,C[C@@H]1CCCCO[C@@H](CN(C)C(=O)CCC(F)(F)F)[C@@H](C)CN([C@H](C)CO)C(=O)c2cc(NC(=O)Nc3ccccc3)ccc2O1,-11.3%
13,Cc1noc(C)c1NC(=O)N(C)C[C@@H]1Oc2ccc(NC(=O)C3CC3)cc2C(=O)N([C@H](C)CO)C[C@@H]1C,-4.76%
14,C[C@H]1CN([C@@H](C)CO)C(=O)Cc2cc(NC(=O)NC3CCCCC3)ccc2O[C@H]1CN(C)S(=O)(=O)c1cccs1,6.16%
15,COc1cc(NC(=S)NCCN2CCOCC2)c(OC)cc1Cl,17.1%
16,c1ccc(Cn2c3ccccc3c3nnc(SCc4ccc5nonc5c4)nc32)cc1,20.6%
17,CS(=O)(=O)N(CC(=O)Nc1cc(C(F)(F)F)ccc1Cl)c1ccccc1Br,-1.7%
18,C[C@H]1CN([C@@H](C)CO)C(=O)Cc2cc(NC(=O)Cc3ccccc3)ccc2O[C@@H]1CN(C)S(=O)(=O)c1ccc(Cl)cc1,12.5%
19,O=C(OC1=CC(=O)c2cccc3cccc1c23)c1ccccc1,26.1%
20,C[C@@H]1CN([C@H](C)CO)C(=O)c2cc(NC(=O)NC3CCCCC3)ccc2O[C@@H]1CN(C)S(C)(=O)=O,1.34%
21,CCc1cc2c(=O)n(-c3ccccc3)c(SCC(=O)O)nc2s1,-1.73%
22,Cc1ccc(S(=O)(=O)N(C)C[C@H]2Oc3c(NS(=O)(=O)c4cccs4)cccc3C(=O)N([C@@H](C)CO)C[C@@H]2C)cc1,0.709%

row,Structure (SMILES),inhibition
1,C=CCn1c2ccccc2c2nnc(SCC(=O)N3c4ccccc4Sc4ccccc43)nc21,27.5%
2,C[C@@H]1CN([C@@H](C)CO)C(=O)c2cccc(NC(=O)Nc3ccccc3)c2O[C@H]1CN(C)Cc1ccccc1,41.2%
3,C[C@H](CO)N1C[C@H](C)[C@H](CN(C)C(=O)Nc2ccc(C(F)(F)F)cc2)Oc2ccc(NC(=O)Nc3ccccc3)cc2C1=O,43%
4,C/C=C(/C)C(=O)O[C@H]1CC(C)(C)C[C@H]2C3=CCC4[C@@]5(C)CC[C@H](O[C@@H]6O[C@H](C(=O)O)[C@@H](O[C@@H]7O[C@H](CO)[C@H](O)[C@H](O)[C@H]7O[C@@H]7O[C@H](CO)[C@@H](O)[C@H](O)[C@H]7O)[C@H](O)[C@H]6O[C@@H]6O[C@@H](C)[C@H](O)[C@@H](O)[C@H]6O)C(C)(C)C5CC[C@@]4(C)[C@]3(C)[C@@H](O)[C@@H](O)[C@@]12CO (some centres undefined),93.6% (active)
5,Cc1ccc(-n2c(SCC(=O)Nc3ccccc3F)nnc2-c2ccccc2)cc1C,10.1%
6,Cn1c(SCc2nc3ccccc3c(=O)[nH]2)nnc1-c1cc2ccccc2o1,17.4%
7,O=S(=O)(NCCc1ccccc1)c1ccccc1,-1.44%
8,CNC[C@H]1Oc2ccc(NC(=O)C3CCCCC3)cc2C(=O)N([C@H](C)CO)C[C@@H]1C,4.94%
9,O=C1Cc2ccc(F)cc2CC1C1=Cc2ccc(F)cc2CC1 (centres undefined),5.98%
10,O=C(CCCN1C(=O)c2ccccc2C1=O)Nc1cccc2c1CCCC2,-8.57%
11,CCCN1C(=O)C(NS(=O)(=O)c2ccc(N)cc2)(C(F)(F)F)C(C(=O)OC)=C1C (centres undefined),5.23%
12,O=C1c2ccccc2S(=O)c2ccccc2S(=O)(=O)N1Cc1ccccc1 (centres undefined),46.6%
13,CC(C)NC(=O)Nc1ccc2c(c1)C(=O)N([C@@H](C)CO)C[C@H](C)[C@H](CN(C)S(=O)(=O)c1cccs1)O2,-11.3%
14,COc1ccc(NC(=O)CSC2CC(=O)N(c3ccc(F)cc3)C2=O)cc1 (centres undefined),-4.35%
15,CCOC(=O)Cc1csc(NC(=O)c2sc3cccc(F)c3c2Cl)n1,57.6%
16,CN(C)c1ccc(NC(=O)CN(C)S(=O)(=O)c2ccc(Br)cc2)cc1,-8.87%
17,O=[N+]([O-])c1ccccc1-c1ccc(CN2CCN3CCCC3C2C2CCCCC2)o1 (centres undefined),-7.52%
18,Cc1noc(C)c1NC(=O)Nc1ccc2c(c1)C(=O)N([C@@H](C)CO)C[C@@H](C)[C@H](CN(C)Cc1ccc(C(F)(F)F)cc1)O2,-0.382%
19,C/C=C(/C)C(=O)O[C@H]1CC(C)(C)C[C@H]2C3=CCC4[C@@]5(C)CC[C@H](O[C@@H]6O[C@H](C(=O)O)[C@@H](O[C@@H]7O[C@H](CO)[C@H](O)[C@H](O)[C@H]7O[C@@H]7O[C@H](CO)[C@@H](O)[C@H](O)[C@H]7O)[C@H](O)[C@H]6O[C@@H]6O[C@@H](C)[C@H](O)[C@@H](O)[C@H]6O)C(C)(C)C5CC[C@@]4(C)[C@]3(C)[C@@H](OC(C)=O)[C@@H](O)[C@@]12COC(C)=O (some centres undefined),50.5%
20,C[C@@H]1CN([C@H](C)CO)C(=O)Cc2cc(NC(=O)Nc3ccc(C(F)(F)F)cc3)ccc2O[C@H]1CN(C)Cc1ccc(-c2ccccc2)cc1,-11.6%
21,C[C@@H]1CN([C@H](C)CO)C(=O)c2cccc(N(C)C)c2O[C@H]1CN(C)S(=O)(=O)c1cn(C)cn1,8.04%
22,Cc1ccc(S(=O)(=O)N(C)C[C@@H]2Oc3ccc(NC(=O)Nc4ccc(F)cc4)cc3C(=O)N([C@H](C)CO)C[C@@H]2C)cc1,-19.7%

row,Structure (SMILES),inhibition
1,COc1ccccc1NC(=O)C1=C(C)Nc2nnnn2C1c1ccccc1OCc1ccccc1 (centres undefined),41.2%
2,Cc1ccc(S(=O)(=O)Nc2ccc3c(c2)C(=O)N([C@@H](C)CO)C[C@@H](C)[C@H](CN(C)Cc2ccc(C(F)(F)F)cc2)O3)cc1,24.8%
3,C[C@@H]1CN([C@@H](C)CO)C(=O)c2cc(NC(=O)CCN3CCOCC3)ccc2O[C@@H]1CN(C)S(=O)(=O)c1ccccc1,-5.16%
4,O=C(CSc1nc2ccccc2s1)c1cc2ccccc2oc1=O,-18%
5,C[C@@H]1CN([C@@H](C)CO)C(=O)c2cc(NS(=O)(=O)c3ccc(F)cc3)ccc2O[C@@H]1CN(C)C(=O)NC1CCCCC1,1.15%
6,COc1ccccc1NC(=O)CN(c1ccc(Br)c(C)c1)S(C)(=O)=O,-1.36%
7,C[C@@H]1CN([C@@H](C)CO)C(=O)c2cc(NC(=O)CCCN(C)C)ccc2O[C@@H]1CN(C)Cc1ccncc1,4.25%
8,Cc1ccc(NC(=O)CSc2nc3ccccc3s2)cc1[N+](=O)[O-],-10%
9,Cc1cccc(NC(=O)CSc2nc3c(cc2C#N)CCCCC3)c1,0.0416%
10,O=C(CSc1nccc(=O)[nH]1)Nc1cccc(Br)c1,-6.51%
11,COc1ccc(S(=O)(=O)Nc2ccc3c(c2)CC(=O)N([C@H](C)CO)C[C@H](C)[C@H](CN(C)C(=O)Nc2ccccc2)O3)cc1,-16.9%
12,COc1ccc(C)cc1S(=O)(=O)N(C)CC(=O)Nc1ccc(Br)cc1F,8.55%
13,CC1OC(OC2C(OC3C(O[C@H]4CC[C@@]5(C)C(CC[C@]6(C)C5CC=C5[C@@H]7CC(C)(C)C[C@@H](O)[C@]7(C)CC[C@]56C)C4(C)C)OC(C(=O)O)C(O)C3O)OC(CO)C(O)C2O)C(O)C(O)C1O (some centres undefined),-6.6%
14,Cc1ccc2oc3c(c(=O)c2c1)C(c1ccc([N+](=O)[O-])cc1)N(CCCN1CCOCC1)C3=O (centres undefined),-26.1%
15,COc1ccc(S(=O)(=O)Nc2cccc3c2O[C@H](CN(C)C(=O)Nc2cccc4ccccc24)[C@H](C)CN([C@@H](C)CO)C3=O)cc1,4.99%
16,COc1ccc(NC(=O)N(C)C[C@H]2Oc3ccc(NS(=O)(=O)c4cccs4)cc3C(=O)N([C@@H](C)CO)C[C@H]2C)cc1,-5.79%
17,O=C(CN1C(=O)COc2ccc(Cl)cc21)Nc1ccc(N2CCOCC2)cc1,-7.45%
18,C[C@H](CO)N1C[C@H](C)[C@H](CN(C)C(=O)Nc2ccc3c(c2)OCO3)Oc2ccc(NC(=O)Nc3ccccc3)cc2CC1=O,-9.08%
19,C[C@H]1CN([C@@H](C)CO)C(=O)Cc2cc(NC(=O)NC3CCCCC3)ccc2O[C@@H]1CN(C)Cc1ccc(Oc2ccccc2)cc1,33.3%
20,COc1ccc(NC(=O)Nc2cccc3c2O[C@@H](CN(C)S(=O)(=O)c2ccc(C)cc2)[C@H](C)CN([C@@H](C)CO)C3=O)cc1,-6.48%
